Test results published in PubChem BioAssay (Tox21).
Several values for one entry are separate records, joined by “and”; a condition that tells them apart may be missing. Equal values may be shown once. Results filed as inconclusive are left out. Entries that show only a call come without a potency. Some structures have more than one record in an assay (separate samples or runs), and their calls can disagree. Activity calls are given as the source filed them. Calls follow the shape of the dose curve; as a rule, active = well fitted curve in the direction sought with a large enough effect in the repeat runs; inconclusive = weak or mixed curves; inactive = no such curve, though single readings can be large; an effect the other way counts as inactive or inconclusive.

Assays:
[1] = qHTS RealTime-Glo MT Cell Viability Assay in HEK293 cells - 0 hour (AID 1224880); also: top concentration of the series differs between compounds; nearly all actives have a fitted effect of over 45% in size
Method in brief: (§1)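 600 cells/well were plated with the nonlytic NanoLuc/prosubstrate reagent, pre-incubated 5 h, then given 23 nL of compound in DMSO. Incubation at 37 C for 40 h, with luminescence from viable-cell-reduced substrate read repeatedly from 0 h.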

[2] = A CellTox Green Cytotoxicity Assay to monitor cytotoxicity in HEK293 cells - 32 hour (AID 1224881); also: nearly all actives have a fitted effect of over 40% in size; also: potency is read from the fitted curve at half-maximal effect
Method in brief: (§2)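 HEK293 cells, 600/well, were preincubated 5 hours and then exposed to compounds at 37 C for up to 40 hours. A cell-impermeant cyanine dye staining dead-cell DNA was read by fluorescence at 0, 8, 16, 24, 32 and 40 h time points.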

[3] = A CellTox Green Cytotoxicity Assay to monitor cytotoxicity in HepG2 cells - 32 hour (AID 1224883); also: nearly all actives have a fitted effect of over 50% in size; also: potency is read from the fitted curve at half-maximal effect
Method in brief: (§3)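 HepG2 cells, 600/well, preincubated 5 h with CellTox Green dye, then exposed to Tox21 compounds in DMSO at 37 C for up to 40 h. Dead-cell DNA fluorescence read at the indicated time point.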

[4] = A CellTox Green Cytotoxicity Assay to monitor cytotoxicity in HEK293 cells - 8 hour (AID 1224884); also: nearly all actives have a fitted effect of over 35% in size; also: potency is read from the fitted curve at half-maximal effect
Method in brief: as §2

[5] = qHTS RealTime-Glo MT Cell Viability Assay in HepG2 cells - 16 hour (AID 1224885); also: nearly all actives have a fitted effect of over 50% in size; also: potency is read from the fitted curve at half-maximal effect
Method in brief: (§4)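 Tox21 10K library screened in qHTS format on HepG2 cells carrying RealTime-Glo reagents. Compounds were added after a 5 h preincubation, and the luminescent signal from continuous culture was measured repeatedly during 40 h treatment.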

[6] = qHTS RealTime-Glo MT Cell Viability Assay in HEK293 cells - 8 hour (AID 1224887); also: nearly all actives have a fitted effect of over 50% in size; also: potency is read from the fitted curve at half-maximal effect
Method in brief: as §1

[7] = A CellTox Green Cytotoxicity Assay to monitor cytotoxicity in HEK293 cells - 16 hour (AID 1224888); also: nearly all actives have a fitted effect of over 35% in size; also: potency is read from the fitted curve at half-maximal effect
Method in brief: as §2

[8] = qHTS RealTime-Glo MT Cell Viability Assay in HepG2 cells - 0 hour (AID 1224889); also: nearly all actives have a fitted effect of over 50% in size
Method in brief: as §4

[9] = qHTS RealTime-Glo MT Cell Viability Assay in HEK293 cells - 24 hour (AID 1224886); also: nearly all actives have a fitted effect of over 50% in size; also: potency is read from the fitted curve at half-maximal effect
Method in brief: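 Luminescence generated by NanoLuc from substrate produced by living HEK293 cells served as the viability signal. Each value reflects the reading at its stated time point during continuous 40 h compound exposure at 37 C.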

[10] = A CellTox Green Cytotoxicity Assay to monitor cytotoxicity in HepG2 cells - 0 hour (AID 1224882); also: nearly all actives have a fitted effect of over 35% in size
Method in brief: as §3

| SMILES | Potency [1] | Potency [2] | Potency [3] | Potency [4] | Potency [5] | Potency [6] | Potency [7] | Potency [8] | Potency [9] | Potency [10] |
| --- | --- | --- | --- | --- | --- | --- | --- | --- | --- | --- |
| CC(C)(c1ccc(O)cc1)c1ccc(O)cc1 | inactive | inactive | inactive | inactive | inactive | inactive | inactive | inactive | – | – |
| O=C1NC(=O)[C@@]2(CCOc3ccc(F)cc32)N1 | inactive | inactive | inactive | inactive | inactive | inactive | – | inactive | inactive | – |
| O=C1CC2CC1C1CCCC21 (stereo not drawn) | inactive | – | inactive | – | inactive | inactive | – | inactive | – | inactive |
| Cc1cccc(C)c1NC(=O)C(C)N (stereo not drawn) | inactive | 19 µM (active) | 21.3 µM (active) | 19 µM (active) | inactive | inactive | – | inactive | inactive | – |
| CC(C)NCCCC1(C(N)=O)c2ccccc2-c2ccccc21 | inactive | inactive | inactive | – | inactive | inactive | inactive | inactive | inactive | – |
| C/C=C(\C)C#N | inactive | inactive | inactive | – | inactive | inactive | inactive | inactive | inactive | – |
| CC1(C)CO[C@@H](CC(=O)O)CN1 | inactive | inactive | inactive | inactive | inactive | inactive | – | inactive | – | – |
| CCOC(=O)c1cccc(N)c1 | inactive | inactive | inactive | – | – | inactive | inactive | inactive | inactive | – |
| COC(=O)[C@@H](N)Cc1ccc(O)c(O)c1 | inactive | inactive | inactive | inactive | inactive | inactive | inactive | inactive | – | – |
| CCC=O | inactive | inactive | inactive | – | inactive | inactive | inactive | inactive | inactive | – |
| N#Cc1ccc(C2CCCc3cncn32)cc1 (stereo not drawn) | inactive | inactive | inactive | inactive | – | inactive | inactive | inactive | – | – |
| FC1(F)C(F)(F)C(F)(F)C2(F)C(F)(F)C(F)(F)C(F)(F)C(F)(F)C2(F)C1(F)F (stereo not drawn) | inactive | inactive | inactive | inactive | inactive | inactive | inactive | inactive | – | – |
| CC(C)(CC(=O)O)C(=O)O | inactive | inactive | – | inactive | inactive | inactive | inactive | inactive | inactive | – |
| COC(=O)CC(C)=O | inactive | inactive | inactive | – | inactive | inactive | inactive | inactive | – | – |
| Cc1ccc(Cl)cc1Cl | – | inactive | inactive | inactive | – | inactive | inactive | inactive | inactive | – |
| Cc1cc2c(cc1S(N)(=O)=O)S(=O)(=O)CCC2 | inactive | inactive | inactive | inactive | inactive | inactive | – | inactive | inactive | – |
| CC(=O)N(CC(O)CO)c1c(I)c(C(=O)NCCO)c(I)c(C(=O)NCC(O)CO)c1I (stereo not drawn) | inactive | inactive | inactive | – | inactive | inactive | inactive | inactive | inactive | – |
| Cc1nc2c([nH]1)c(=O)n(C)c(=O)n2Cc1ccco1 | inactive | inactive | inactive | – | inactive | inactive | inactive | inactive | inactive | – |
| FC(F)OC(Cl)C(F)(F)F (stereo not drawn) | inactive | inactive | inactive | inactive | – | inactive | inactive | inactive | inactive | – |
| Cc1cnc(NS(=O)(=O)c2ccc(N)cc2)nc1 | inactive | inactive | inactive | inactive | – | inactive | inactive | inactive | inactive | – |
| CN(C)CCCN1c2ccccc2CCc2ccc(Cl)cc21 | – | 49 µM (active) and 26.8 µM (active) | 34.7 µM (active) and 23.9 µM (active) | – | 49 µM (active) | 43.6 µM (active) and inactive | 54.9 µM (active) and 23.9 µM (active) | – | 38.9 µM (active) and 21.3 µM (active) | inactive |
| O=C(O)c1ccccc1OP(=O)(O)O | inactive | inactive | inactive | – | inactive | inactive | inactive | inactive | inactive | – |
| CCN(CC)CCOCCOC(=O)C1(c2ccccc2)CCCC1 | inactive | inactive | inactive | inactive | inactive | inactive | inactive | inactive | – | – |
| CCN(CC)CCNC(=O)c1cc(S(C)(=O)=O)ccc1OC | inactive | – | inactive | – | inactive | inactive | – | inactive | inactive | inactive |
| O=c1cc(-c2ccccc2)oc2ccccc12 | inactive | – | inactive and 48.7 µM (active) | inactive | inactive | 17.4 µM (active) and 17.3 µM (active) | inactive | inactive | 17.4 µM (active) and 7.71 µM (active) | inactive |
| CC(C)CCCC(C)N (stereo not drawn) | inactive | inactive | inactive | inactive | inactive | inactive | inactive | inactive | – | – |
| CCCCC/C=C\CCC=O | inactive | inactive | inactive | – | inactive | inactive | inactive | inactive | inactive | – |
